The results in this text go back to PubChem BioAssay AID2685 (National Center for Advancing Translational Sciences (NCATS), 2010).

Each structure is given as a SMILES string. Several values for one entry are separate records, joined by “and”; a condition that tells them apart may be missing. Equal entries are not always repeated. Among all 320,000 compounds or so, about 2,100 (0.66%) were called active. Roughly 53% stayed inconclusive and do not appear here. This is one part of a sample in which actives are shown more often than they occur. Calls come from the whole dose curve; as a rule, active = well fitted inhibition curve with a large enough effect in the signal ratio, with a control signal flat (not every such curve was filed as active); inconclusive = small, poorly fitted or top-dose-only effect, or effect the other way, or a change in a side signal; inactive = flat fitted curve, though single readings scatter; the % refers to the signal ratio.
Potency is the fitted concentration of half-maximal effect.

The test in a line: qHTS Assay for Lipid Storage Modulators in Drosophila S3 Cells.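 For cell number change: cells counted by Cell Tracker Red CMTPX staining in the red channel.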 For lipid storage change, negative = inhibition: % is set by controls: 0 for no effect and ±100 for the full control effect. The settings on record: BODIPY lipid droplet fluorescence, 18-24 h, cells fed with added oleic acid; cell number change: measured here: cell count max response; series mostly up to 46.1 µM; lipid storage change, negative = inhibition: at the top concentration. In short, it runs like this: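 Drosophila S3 cells loaded with oleic acid (400 uM, as added) and compounds at several concentrations; lipid droplets imaged by 488-nm laser-scanning cytometry, 500–530 nm intensity and object ratio to cell channel. Percent activity normalized to 20 uM Triacsin C.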
(In general: In qHTS, concentration-response curves come from the screen itself.)
Take `O=C(Cn1c(-c2ccccc2)c[n+]2ccsc12)c1ccc(Br)cc1`: the “lipid storage change, negative = inhibition” value was 21.2% (inactive).
For `O=C(CN(Cc1ccccc1)S(=O)(=O)c1ccccc1)N/N=C/c1ccc([N+](=O)[O-])cc1`, the “lipid storage change, negative = inhibition” value is 13.5% (inactive) and the cell number change was -4.65%.
On to `c1ccc2c(c1)CCc1c(-c3ccncc3)n[nH]c1-2`, for which the Potency was 18.4 µM (active) and the cell number change came to 7.47%.
`CCOC(=O)C1CCN(C(=O)Cn2cc(C(=O)C3CC3)c3ccccc32)CC1`: the “lipid storage change, negative = inhibition” value was 10.5% (inactive) and the cell number change was 3.64%.
`O=C1CCCC(O)=C1N=Nc1c(Cl)cc(Cl)cc1Cl`: the result was inactive and the cell number change was 2.67%.
For the compound `OCCN(Cc1ccccc1)CC1CC2C=CC1C2` (centres undefined), the Potency is 29.1 µM (active) and the cell number change was 0.638%.
Turning to `CC1=N/C(=C/c2ccco2)C(=O)O1`, the call was inactive and the cell number change amounted to -0.878%.
For `CC1CN(S(=O)(=O)c2ccc(C(=O)Nc3nnc(-c4ccccn4)o3)cc2)CC(C)O1` (centres undefined), the “lipid storage change, negative = inhibition” value is -3.48% (inactive) and the cell number change was 10.4%.
As for `CC(=O)Nc1ccc(S(=O)(=O)N2CCCC2)cc1`, the “lipid storage change, negative = inhibition” value is -4.71% (inactive) and the cell number change was 12.4%.
Turning to `CC(=O)Nc1ccc(-n2c(C)ccc2-c2ccccc2)cc1`, the result was inactive and the cell number change came out at 12.4%.
As for `CC1(C)Cc2c(cnn2-c2ccccc2)C(NC(=O)C2(C(N)=O)CC2)C1` (centres undefined), the “lipid storage change, negative = inhibition” value was -9.11% (inactive) and the cell number change turned out to be 8.69%.
As for `COc1cc(/C=N/NS(=O)(=O)c2ccccc2)ccc1OS(=O)(=O)c1ccc(C)cc1`, the “lipid storage change, negative = inhibition” value is 8.09% (inactive) and the cell number change was 20.6%.
With `COc1ccc(NS(=O)(=O)c2cccc(C(=O)NCC3(N4CCOCC4)CCCCC3)c2)cc1`, the “lipid storage change, negative = inhibition” value is -19.7% (inactive) and the cell number change turned out to be 1.17%.
As to `Nc1nc(N)nc(-c2cc([N+](=O)[O-])ccc2O)n1`, the “lipid storage change, negative = inhibition” value was 0.171% (inactive) and the cell number change is -17.3%.
Take `Cc1nn(CC(=O)Nc2ccc(S(=O)(=O)N(C)C)cc2)c(C)c1[N+](=O)[O-]`: the “lipid storage change, negative = inhibition” value is 11.6% (inactive) and the cell number change is 9.05%.
Consider `CCOC(=O)c1cc(-c2ccccc2)n(Cc2cc(CC)no2)n1`, for which the Potency is 18.4 µM (active) and the cell number change was -3.23%.
For `CC1=[N+]([O-])C(C)(C)CC(C)(C)c2ccccc21`, the Potency is 25.9 µM (active) and the cell number change was -21.9%.
For the compound `COC(=O)[C@@]1(Cc2ccc(OC)cc2)[C@H]2c3cc(C(=O)N4CCCC4)n(CCSCCO)c3C[C@H]2CN1C(=O)c1ccccc1`, the “lipid storage change, negative = inhibition” value was 2.21% (inactive) and the cell number change worked out at 0.624%.
For the compound `O=C(NC1CCCC1)C(c1ccsc1)N(C(=O)Cc1cccs1)c1ccc(F)cc1` (centres undefined), the “lipid storage change, negative = inhibition” value was -14.8% (inactive) and the cell number change was -21.2%.
For `Cc1cc(C)cc(OC(=O)COc2ccccc2C)c1`, the “lipid storage change, negative = inhibition” value was 0.642% (inactive) and the cell number change was determined as 16.2%.
For the compound `CC(=O)NC(c1cccs1)c1cc(F)c2cccnc2c1O` (centres undefined), the Potency was 8.4% and -17.4%.
In the case of `Cc1ccc(NC(=O)Nc2cccc([N+](=O)[O-])c2)cc1F`, the Potency was 9.2 µM (active) and the cell number change is -9.68%.
For the compound `Cc1nc([N+](=O)[O-])c(C(=O)OCc2cccc(Br)c2)n1C`, the call was inactive and the cell number change came out at -13.6%.
Take `CCCC[N+](CC#CCO)(CC#Cc1ccccc1)CCCC`: the “lipid storage change, negative = inhibition” value is 11.3% (inactive) and the cell number change was 24.4%.
As to `O=C(O)Cc1sc(Nc2cccc3ccccc23)nc1-c1ccc(Cl)cc1`, the “lipid storage change, negative = inhibition” value was 8.83% (inactive) and the cell number change was 13.4%.
Take `O=C(O)c1ccccc1C(=O)NNc1ccc(Cl)cc1`: the “lipid storage change, negative = inhibition” value was 8.58% (inactive) and the cell number change turned out to be 6.32%.
As for `Cc1cc(OCCCC(=O)Nc2cccc(-n3cnnn3)c2)ccc1Cl`, the Potency is 3.26 µM (active) and the cell number change came out at 3.23%.
For the compound `COc1ccc2c(c1)c(CC(=O)Nc1cccc(S(N)(=O)=O)c1)c(C)n2C(=O)c1ccc(Cl)cc1`, the “lipid storage change, negative = inhibition” value is -1.43% (inactive) and the cell number change worked out at -13.5%.
Regarding `Cc1ccc(S(=O)(=O)N2CCN(C(=O)CNC(=O)c3sc4ccccc4c3Cl)CC2)cc1`, the result was inactive.
`CCOCCCNCc1c(Cl)cccc1Cl`: the “lipid storage change, negative = inhibition” value is 1.39% (inactive) and the cell number change is 5.68%.
As to `O=C(NC(Cc1ccccc1)C(=O)O)/C(=C/c1ccco1)NC(=O)c1cccc(Br)c1` (centres undefined), the “lipid storage change, negative = inhibition” value is -22% (inactive) and the cell number change is -18%.
The matching figures for `O=c1oc(-c2cccs2)nc2ccccc12`: -17.8% (inactive) and 0.728%.
With `COc1cc(/C=C2/C(=O)N(c3ccc(Br)cc3)N=C2C)cc([N+](=O)[O-])c1O`, the outcome was inactive.
Take `CCOC(=O)C1=C(C)NC(=O)NC1C` (centres undefined): the Potency was 5.17 µM (active) and the cell number change was -10.2%.
Consider `COc1ccc(OC)c(NC(=O)C2CCCCC2C(=O)O)c1` (centres undefined), for which the “lipid storage change, negative = inhibition” value was 4.14% (inactive) and the cell number change is 2.85%.
Regarding `CN(C)S(=O)(=O)N1CCC(Oc2cccc(C(=O)NC3CCCCCC3)c2)CC1`, the compound was classed as inactive.
As for `Cc1ccccc1NC(=O)c1c(C)cc(=O)oc1C`, the “lipid storage change, negative = inhibition” value is -2.94% (inactive).
As to `C/C(=N\NC(=O)Cc1c(Cl)cccc1Cl)c1cccnc1`, the “lipid storage change, negative = inhibition” value was 24.2% (inactive).
Take `CC(C)c1cccc(C2=CC(=O)C[C@H](c3ccc(F)cc3)C2)c1`: the “lipid storage change, negative = inhibition” value was 9.98% (inactive) and the cell number change is -1.84%.
On to `Cc1cccc(-n2ncc3c(=O)[nH]c(SCC(=O)NCCC4=CCCCC4)nc32)c1`, for which the “lipid storage change, negative = inhibition” value is -10.6% (inactive) and the cell number change was determined as -11%.
Consider `Cc1nn(CCCC(=O)NCc2ccco2)c(=O)c2nn(-c3ccccc3)c(C)c12`, for which the “lipid storage change, negative = inhibition” value was 15.5% (inactive).
Turning to `CCOC(=O)C(N)CSC1CC(=O)N(c2ccc(OCC)cc2)C1=O` (centres undefined), the result was inactive and the cell number change amounted to 8.77%.
With `CCC(CC)NC(=O)C1CC(=O)N(CCc2ccc(F)cc2)C1` (centres undefined), the compound was classed as inactive.
As to `O=[N+]([O-])c1cc([N+](=O)[O-])c2cc3ccccc3nc2c1`, the Potency is 3.26 µM (active) and the cell number change is -20.7%.
For the compound `CCC(=O)N1CCN(c2ccccc2NC(=O)c2ccc([N+](=O)[O-])o2)CC1`, the Potency was 10.3 µM (active) and the cell number change was found to be -1.26%.
For the compound `CCOC(=O)CN1C(=O)C2(OCCCO2)c2cc(Br)ccc21`, the “lipid storage change, negative = inhibition” value is -19.3% (inactive) and the cell number change amounted to -7.87%.
As to `Cc1ccc(C(=O)NNC(=O)c2ccncc2)cc1C`, the “lipid storage change, negative = inhibition” value is 11.9% (inactive) and the cell number change was 12.2%.
Take `COc1ccc(C)cc1NC(=O)C1CCN(S(=O)(=O)c2cccc3cccnc23)CC1`: the Potency is 10.3 µM (active) and the cell number change was -24.8%.
As to `COc1cccc(N2CCN(CC(=O)Nc3ccnn3C3CCCC3)CC2)c1`, the Potency is 10.3 µM (active) and the cell number change was -10.7%.
